The values below are quoted from earlier work in PubChem BioAssay AID977608.

The structures appear in SMILES notation. Screen size: about 4,300 compounds; about 4,300 (100%) were called active. Cut-off not given; nearly all actives show IC50 up to about 1400 µM. So high a share suggests a set chosen from earlier hits. This is one part of the list.

This data set can be described thus: protein-ligand inhibition affinities from structures – PDB-derived complexes (AID 977608).

For orientation: IC50 means the concentration that gives 50% inhibition. As to `Oc1ccc(Nc2nc(-c3ccc(Cl)cc3)cs2)cc1`, the IC50 (literature IC50, protein: Sphingosine kinase 1, PDB entry 3vzd) is 500 nM (active).
Take `Cc1nc2ccc(Br)cc2c(-c2ccc(Cl)cc2)c1[C@H](OC(C)(C)C)C(=O)O`: the concentration for half-maximal inhibition (IC50) (literature IC50, protein: Gag-Pol polyprotein (A128T mutation), PDB entry 4gvm) is 780 nM (active) and the IC50 (literature IC50, protein: Gag-Pol polyprotein, PDB entry 4gw6) was 630 nM (active).
As to `NC(N)c1ccc(CNC(=O)[C@@H]2CCN2C(=O)[C@H](NCC(=O)O)C2CCCCC2)cc1`, the IC50 (literature IC50, protein: bovine trypsin, PDB entry 1k1p) was 11.9 nM (active).
On to `CNC(=O)[C@H](Cc1cnc[nH]1)NC(=O)CN(CCCc1ccccc1)CC(=O)O`, for which the IC50 (literature IC50, protein: human insulin degrading enzyme (ide), PDB entry 4gs8) was 100 nM (active).
For the molecule `O=c1ccn([C@H]2C[C@H](O)[C@@H](CO[P+](O)(O)N[P+](O)(O)O[P+](O)(O)O)O2)c(=O)[nH]1`, the IC50 (literature IC50, protein: Human dUTPase, PDB entry 3ehw) was 15200 nM (active).
As to `O=c1ccn([C@@H]2O[C@H](CO[P+](O)(O)O[P+](O)(O)O)[C@@H](O)[C@H]2O)c(=O)[nH]1`, for the setting “literature IC50, protein: human O-GlcNAc transferase and a thioglycopeptide, PDB entry 4gz3”, the IC50 was 1800 nM (active).
As to `COc1cc(Nc2ncc(F)c(Nc3ccc4c(n3)N(CO[P+](O)(O)O)C(=O)C(C)(C)O4)n2)cc(OC)c1OC`, the IC50 (literature IC50, protein: Bromodomain-containing protein 4 BRD4-1, PDB entry 4o75) was 21000 nM (active).
With `Cc1noc(C)c1-c1ccc2c(Nc3ccccc3C(C)(C)C)c(C(=O)O)cnc2c1`, the IC50 (literature IC50, protein: BROMODOMAIN-CONTAINING PROTEIN 4, PDB entry 4bw1) was 1260 nM (active).
With `COc1nc2c(Nc3ccccc3C(C)(C)C)c(C(=O)O)cnc2cc1-c1c(C)noc1C`, the IC50 (literature IC50, protein: BROMODOMAIN-CONTAINING PROTEIN 4, PDB entry 4bw3) is 500 nM (active).
Turning to `Cc1noc(C)c1-c1ccc2c(Nc3ccccc3C(C)(C)C)c(C(=O)O)cnc2n1`, the IC50 (literature IC50, protein: BROMODOMAIN-CONTAINING PROTEIN 4, PDB entry 4bw2) was 6310 nM (active).
With `COc1cc(OC)nc(C2CCCCC2C(=O)NCc2ccc(Cl)c(Cl)c2)n1` (centres undefined), the IC50 (literature IC50, protein: Phosphopantetheine adenylyltransferase, PDB entry 4nat) was 330 nM (active).
Turning to `CCc1cc(Sc2ncc(C(=O)O)[nH]2)nc([C@H]2CCCC[C@@H]2C(=O)NCc2ccc(Cl)c(Cl)c2)n1`, the IC50 (literature IC50, protein: Phosphopantetheine adenylyltransferase, PDB entry 4nah) is 490 nM (active).
In the case of `CCc1cc(-c2nc(O)c(C(N)=O)c(=O)[nH]2)nc([C@H]2CCCC[C@@H]2C(=O)NCc2ccc(Cl)c(Cl)c2)n1`, where the note is “literature IC50, protein: Phosphopantetheine adenylyltransferase, PDB entry 4nau”, the concentration for half-maximal inhibition (IC50) was 0.87 nM (active).
As for `N[C@@H](C(=O)O)[C@H](O)[C@@]1(C(=O)O)CC[C@H](C[C@H](NC(=O)c2cc(Cl)c(O)c(Cl)c2)C(=O)O)N1`, the IC50 (literature IC50, protein: Glutamate receptor 2, PDB entry 4gxs) is 100000 nM (active).
In the case of `OS(O)(O)c1cc(N=C=S)ccc1/C=C/c1ccc(N=C=S)cc1S(O)(O)O`, the IC50 (literature IC50, protein: human soluble Adenylyl Cyclase TYPE 10, PDB entry 4clz) was 43000 nM (active).
With `O=C(NCCCNCc1cc(Cl)cc(Cl)c1)Nc1ccccc1O`, where the note is “literature IC50, protein: Trypanosoma brucei methionyl-tRNA synthetase, PDB entry 4mw0”, the IC50 was 39 nM (active).
In the case of `CC[C@H](C)[C@H](NC(=O)[C@H](CC(N)=O)NC(=O)[C@H](Cc1ccccc1)NC(=O)[C@H](Cc1c[nH]c2ccccc12)NC(=O)[C@H](CC(N)=O)NC(C)=O)C(=O)N[C@H](C(=O)N[C@@H](CC(N)=O)C(=O)N[C@]1(C)CCCCCC[C@@](C)(C(=O)N[C@H](C(=O)N[C@@H](CCNC(=O)CNC(=O)[C@@H](N)CO[P+](O)(O)O)C(=O)N[C@@H](CCCCN)C(=O)N[C@@H](CCCCN)C(=O)N[C@@H](CCCCN)C(=O)O)[C@@H](C)CC)NC(=O)[C@H](Cc2c[nH]c3ccccc23)NC(=O)[C@H](CC(C)C)NC1=O)[C@@H](C)O`, the IC50 (literature IC50, protein: HIV-1 neutralizing antibody 4E10 Fab, PDB entry 4ngh) is 30 nM (active).
Turning to `CC[C@H](C)[C@H](NC(=O)[C@H](CC(N)=O)NC(=O)[C@H](Cc1ccccc1)NC(=O)[C@H](Cc1c[nH]c2ccccc12)NC(=O)[C@H](CC(N)=O)NC(C)=O)C(=O)N[C@H](C(=O)N[C@@H](CC(N)=O)C(=O)N[C@]1(C)CCCCCC[C@@](C)(C(=O)N[C@H](C(=O)N[C@@H](CCCCN)C(=O)N[C@@H](CCCCN)C(=O)N[C@@H](CCCCN)C(=O)N[C@@H](CCCCN)C(=O)O)[C@@H](C)CC)NC(=O)[C@H](Cc2c[nH]c3ccccc23)NC(=O)[C@H](CC(C)C)NC1=O)[C@@H](C)O`, the IC50 (literature IC50, protein: HIV-1 neutralizing antibody 4E10 Fab, PDB entry 4nhc) was 46 nM (active).
